PrP UTR inh = suppresses PrP 5' UTR mRNA reporter expression; inhibition, % (test concentration not listed); actives 0.35% (n = 340,000); AID 488862; cell-based PrP 5' UTR mRNA reporter, plate reader; in the data active means inhibition above about 52%
SARS 3CLpro inh = SARS-CoV 3CLpro protease inhibition; P0C6X7; recombinant SARS-CoV 3CLpro, quenched FRET peptide cleavage; inhibition, % at 6 µM; actives 0.14% (n = 290,000); AID 1706; in the data active means inhibition above about 12%
PrPC TRFRET = inhibitors of human cell surface prion protein PrPC; P04156; TR-FRET read-out; inhibition, % at 13.8 µM; actives 0.43% (n = 370,000); AID 720596; in the data active means inhibition above about 24%
PriA SSB inh = blocks PriA binding to SSB C-terminal tail | actives 0.6% (n = 430,000) | inhibition, % at 33 µM | AlphaScreen SSBct-PriA binding, biotinylated peptide; in the data active means inhibition mostly above about 37%, no sharp cut-off; inactive means mostly below about 20%
Vc quorum ag = induces V. cholerae light production without autoinducers; V. cholerae BH1578 lux reporter, luminescence, 6 h; activation, % at 18.7 µM; actives 0.16% (n = 350,000); in the data active means activation mostly above about 9.7%, no sharp cut-off; inconclusive means no clear call, values can overlap the other calls; inactive means mostly below about 3.7%
PfHsp40 yeast = restores yeast growth despite PfHsp40 toxicity. S. cerevisiae expressing PfHsp40, growth rescue, ATP luminescence. growth rescue, % at 12.5 µM. actives 0.68% (n = 340,000); in the data active means growth rescue above about 28%, passing the limit was not always enough; inconclusive means no clear call, values can overlap the other calls;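 further: yeast W303a lacking pdr1 and pdr3 grown in galactose medium; growth measured after three days at 30 °C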
PrPC confirm = cell surface PrPC inhibition, TR-FRET confirmation; shares compounds with PrPC TRFRET; cell surface PrPC level; inhibition, % at 13.8 µM; actives 65% (n = 1,500); in the data active means inhibition above about 25%
LD9 cytotox = counter-screen for PrPc inhibitors: cytotoxicity in LD9 cells; shares compounds with PrPC TRFRET; luminescence viability; inhibition, % at 13.8 µM; actives 29% (n = 1,500); AID 743201; in the data active means inhibition above about 9.5%
Hits are given with their value; 0 = inactive; ? = inconclusive; - = no result given; + = active, no number. A selection: hits, their analogues and other compounds. The true share with any hit is near 1.6%.

SMILES	PrP UTR inh	SARS 3CLpro inh	PrPC TRFRET	PriA SSB inh	Vc quorum ag	PfHsp40 yeast	PrPC confirm	LD9 cytotox
CC(Sc1ncnc2ccccc12)C(=O)Nc1ccc2c(c1)OCCO2 (stereo unspecified)	0	0	43	0	0	0	28	0
CCN(c1cccc(C(F)(F)F)c1)S(=O)(=O)c1ccc2c(c1)CCN2C(C)=O	0	0	80	0	0	0	0	0
CCOCC(=O)Nc1cc(N2CCCS2(=O)=O)ccc1OC	-	-	-	0	-	-	-	-
O=C(CSc1ncnc2ccccc12)Nc1ccc2c(c1)OCCO2	0	0	40	0	0	0	50	0
O=C(Nc1ccc2c(=O)c3ccccc3oc2c1)c1ccccc1Br	-	-	-	0	-	-	-	-
COc1ccc(-c2ccc(SCC(=O)Nc3nccs3)nn2)cc1OC	0	0	29	0	0	0	38	0
Cc1ccc(C)c(Nc2ccc(C(=O)NCCc3ccccc3)cn2)c1	0	0	26.9	0	0	0	0	0
COc1ccc(S(=O)(=O)NCc2ccc3c(c2)cc(C)n3C)cc1	0	0	38	0	0	0	41	0
COc1ccc(NC(=O)CCc2csc(NC(=O)c3ccc(=O)[nH]c3)n2)cc1OC	-	-	-	0	-	-	-	-
CC1CCCN(C(=O)CSc2cnc3ccccc3n2)C1 (stereo unspecified)	0	0	39	0	0	0	71	0
Cc1nc2c(=O)[nH]nc(C)c2s1	-	-	-	0	-	-	-	-
CC(C)Oc1ccc(CNC(=O)c2ccc3c(c2)N(C)CCS3)cc1	0	0	25	0	0	0	44	0
CN(c1ccccc1)S(=O)(=O)c1ccc(NC(=O)c2nc(S(C)(=O)=O)ncc2Cl)cc1	0	0	41	0	0	0	93	98
Cc1cccc(S(=O)(=O)Nc2ccc3c(c2)N(C(=O)c2cccs2)CC3)c1	-	-	-	0	-	-	-	-
COc1cccc(-c2sc3ccccc3c2-c2ccc(OCCN3CCCC3)cc2)c1	0	-	0	0	0	?	-	-
Cn1cnc([N+](=O)[O-])c1S(=O)(=O)c1ccc(Cl)cc1	0	0	37	0	0	0	0	91
Cc1nnsc1C(=O)N1CC(n2cc(-c3ccccc3)nn2)C1	-	-	-	0	-	-	-	-
Cc1cccc2sc(NC(=O)c3cc(S(=O)(=O)N(C)C)ccc3N3CCCC3)nc12	0	0	50	0	0	0	31	0
CCC(=O)NC(c1ccc(C)cc1)c1ccc2cccnc2c1O (stereo unspecified)	0	0	29.8	0	0	?	31.4	27.8
COc1ccc2c(c1)c(/C=N/Nc1nc3ccccc3[nH]1)c(C)n2C	0	0	24.8	+	0	0	0	26.6
CCn1nnc2c(=O)n(CC(=O)NCc3ccccc3Cl)cnc21	-	-	-	0	-	-	-	-
COCCNc1nc(Nc2ccc(C)c(Cl)c2)c2cnn(C)c2n1	-	-	-	0	-	-	-	-
COc1ccccc1-c1n[nH]c(=S)n1-c1ccccc1	0	0	48	0	0	0	61	0
CN(C)S(=O)(=O)Oc1cccc(C(=O)Nc2cccc(Cl)c2)c1	0	0	24	0	0	0	0	20
COc1cc(C2C(=C(O)c3ccc4c(c3)CC(C)O4)C(=O)C(=O)N2CCCn2ccnc2)ccc1O (stereo unspecified)	-	-	-	0	-	-	-	-
SMILES	PrP UTR inh	SARS 3CLpro inh	PrPC TRFRET	PriA SSB inh	Vc quorum ag	PfHsp40 yeast	PrPC confirm	LD9 cytotox
O=C(c1ccco1)N1CCC(Cn2cccn2)CC1	-	-	-	0	-	-	-	-
O=C(CSc1nc(Cc2ccccc2)nc2ccccc12)Nc1ccc2c(c1)OCCO2	0	0	31	0	0	0	71	0
NC(N)=N/N=C/c1cn(-c2ccccc2)nc1-c1cccs1	0	0	27	-	0	0	0	60
Cn1nc(C(F)(F)F)c(/C=N/OC(=O)c2ccccc2Cl)c1SCc1ccccc1Cl	0	0	70.4	-	0	0	82.4	0
CCc1ccc(-c2n[nH]c(=O)c3nc(C)sc23)cc1	-	-	-	0	-	-	-	-
CCCCCCCCCCCCCCCC[n+]1ccccc1	0	-	28	0	0	0	39	36

Compound activity: PubChem BioAssay, several laboratories
